# Laboratory results reported in PubChem BioAssay (NCATS).
# Inconclusive results are not listed. Entries that show only a call come without a potency. Unmarked numbers belong to inactive results. Activity calls are given as the source filed them. Calls come from the whole dose curve; as a rule, active = well fitted curve in the direction sought with a large enough effect; inconclusive = small, poorly fitted or top-dose-only effect, or another doubt; inactive = no such curve, though single readings can be large; an effect the other way counts as inactive or inconclusive.
# Columns and labels:
# [1] = P-glycoprotein substrates identified in KB-3-1 adenocarcinoma cell line, qHTS therapeutic library screen (AID 1346986); note: nearly all actives have a fitted effect of over 60% in size
# Procedure, shortened: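 Viability read by CellTiter-Glo after 72 h compound exposure in dose-response of KB-3-1 and KB-8-5-11 (P-gp-high) cells. Hits needed AC50 < 10 uM, >50% maximum response and curve class -1.1 to -2.4. Cherry-picks retested ± tariquidar, including pcDNA/MDR-19 HEK-293 pair.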
# [2] = P-glycoprotein substrates identified in KB-8-5-11 adenocarcinoma cell line, qHTS therapeutic library screen (AID 1346987); note: nearly all actives have a fitted effect of over 65% in size; for activity change, negative = cytotoxicity: series mostly up to about 44 µM
# Procedure, shortened: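 Luminescence from CellTiter-Glo, read 5 min after addition, quantified survival of KB-8-5-11 (P-gp-overexpressing) cells exposed to compounds for 72 h. AC50 was derived from concentration-response curves.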
structure (smiles),measurement,setting,value
CC(=O)O[C@H]1C[C@@H](O)C(C)(C)C2C[C@@H](OC(C)=O)[C@@]3(C)C4=CCC(C(CO)CC(O)C5OC5(C)C)[C@]4(C)CCC3[C@]21C (stereo partly specified),Potency,[1],inactive
same,Potency,[2],inactive
CC(C)=CCc1cc(O[C@@H]2O[C@H](CO[C@@H]3OC[C@](O)(CO)[C@H]3O)[C@@H](O)[C@H](O)[C@H]2O)ccc1O,Potency,[1],inactive
same,Potency,[2],inactive
C=C[C@@]1(C)CCC2=C([C@H]1OC(C)=O)[C@H](OC(C)=O)CC1[C@](C)(C(=O)OC)CC[C@H](OC(C)=O)[C@]21C (stereo partly specified),Potency,[1],inactive
same,Potency,[2],inactive
C/C(=C\CCC(C)CCO)C(=O)OC[C@H]1O[C@@H](O[C@@H]2OC=C(C(=O)O)[C@H]3CC[C@](C)(O)[C@@H]23)C(O)[C@@H](O)C1O (stereo partly specified),Potency,[1],inactive
same,Potency,[2],inactive
CC(C)C1CCC(C(=O)N[C@@H](Cc2ccccc2)C(=O)O)CC1 (stereo partly specified),Potency,[1],inactive
same,Potency,[2],inactive
COc1cc(/C=C/C(=O)O[C@@H]2C[C@](O)(C(=O)O)C[C@@H](O)[C@H]2O)ccc1O,Potency,[1],inactive
same,Potency,[2],inactive
Nc1ncnc2c1C(=O)N(c1ccc(C3CCC(CC(=O)O)CC3)cc1)CCO2 (stereo unspecified),Potency,[1],inactive
same,Potency,[2],inactive
N#Cc1ccc(C2CCCc3cncn32)cc1 (stereo unspecified),Potency,[1],inactive
same,Potency,[2],inactive
C=C1[C@@H]2CC[C@@]3(C)[C@H](c4ccoc4)OC(=O)C[C@]13O[C@H]1CC(=O)C(C)(C)[C@H](C(O)C(=O)OC)[C@]12C (stereo partly specified),Potency,[1],inactive
same,Potency,[2],inactive
C[C@@H]1O[C@@H](O[C@H]2[C@H](O[C@H]3[C@H](O[C@H]4CC[C@@]5(C)C(CC[C@]6(C)C5CC=C5[C@@H]7CC(C)(C)CC(=O)[C@]7(C)CC[C@]56C)[C@@]4(C)CO)O[C@H](C(=O)O)[C@@H](O)[C@@H]3O)O[C@H](CO)[C@H](O)[C@@H]2O)[C@H](O)[C@H](O)[C@H]1O (stereo partly specified),outcome,[1],inactive [at 9.29 µM]
same,outcome,[2],inactive [at 9.29 µM]
O=C(NCC(=O)N1CCCC1)Nc1ccc2ccccc2c1,Potency,[1],inactive
same,Potency,[2],inactive
CCc1cccc2c3c([nH]c12)[C@@](CC)(CC(=O)O)OCC3,Potency,[1],inactive
same,Potency,[2],inactive
CC(C)C1(O)NC(=O)C(CC2(O)c3ccccc3N3C(=O)C(C)(C)NC32)n2c1nc1ccccc1c2=O (stereo unspecified),Potency,[1],inactive
same,Potency,[2],inactive
C=C(CO)C(=O)O[C@H]1C[C@@]23O[C@@H]2CC/C(=C/[C@H]2OC(=O)C(=C)[C@H]12)CO[C@H]3O,Potency,[1],inactive
same,Potency,[2],inactive
N#CC1C(=O)N=C(c2cc(Cl)ccc2O)C=C1c1cc(OCc2ccccc2)cc(OCc2ccccc2)c1 (stereo unspecified),Potency,[1],inactive
same,Potency,[2],inactive
NC[C@H]1CCC[C@@H](CNC(=O)[C@@H](Cc2c[nH]c3ccccc23)NC(=O)N2CCC3(C=Cc4ccccc43)CC2)C1,Potency,[1],inactive
same,Potency,[2],inactive
CC1(C)CC[C@]2(C(=O)O[C@@H]3O[C@H](CO)[C@@H](O)[C@H](O)[C@H]3O)CC[C@]3(C)C(=CCC4[C@@]5(C)CC[C@H](OC6OC(C(=O)O)C(OC7OC(CO)C(O)C(O)C7O)C(O)C6O)C(C)(C)C5CC[C@]43C)C2C1 (stereo partly specified),outcome,[1],inactive [at 9.29 µM]
same,"activity change, negative = cytotoxicity",[2],9.04% [at 9.29 µM]
Cc1occc(=O)c1O[C@@H]1O[C@H](CO[C@@H]2OC[C@](O)(CO)[C@H]2O)[C@@H](O)[C@H](O)[C@H]1O,Potency,[1],inactive
same,Potency,[2],inactive
C=C1C(OC(C)=O)CCC2(C)CC3(O)OC(=O)C(C)=C3CC12 (stereo unspecified),Potency,[1],inactive
same,Potency,[2],inactive
CC1=C(C(=O)OC2OC(COC3OC(CO)C(O)C(O)C3O)C(O)C(O)C2O)C(C)(C)CCC1 (stereo unspecified),Potency,[1],inactive
same,Potency,[2],inactive
COC(=O)c1cc(OC)cc(OC)c1C(=O)c1c(OC)cc2c(c1O)C1CCC(O)C(C)(O2)O1 (stereo unspecified),Potency,[1],inactive
same,Potency,[2],inactive
CC(C)CC(=O)O[C@@H]1O[C@H](CO)[C@@H](O[C@H]2O[C@H](C)[C@@H](N[C@H]3C=C(CO)[C@@H](O[C@H]4O[C@H](CO)[C@@H](O[C@H]5O[C@H](CO)[C@@H](O[C@H]6O[C@H](CO)[C@@H](O)[C@H](O)[C@H]6O)[C@H](O)[C@H]5O)[C@H](O)[C@H]4O)[C@H](O)[C@H]3O)[C@H](O)[C@H]2O)[C@H](O)[C@H]1O,outcome,[1],inactive [at 9.29 µM]
same,"activity change, negative = cytotoxicity",[2],8.1% [at 9.29 µM]
CC1(C)C=Cc2c(ccc3c2[N+]([O-])=C2C3(O)CC34NC(=O)C5(CCCN5C3=O)CC4C2(C)C)O1 (stereo unspecified),Potency,[1],inactive
same,Potency,[2],inactive
